Source: PubChem BioAssay (EPA / NIEHS)
Active and inactive are the calls of the source. How the source made its calls: active means hit-call score of the fitted dose curve at least 0.9, where 1 is the maximum; inactive means score below 0.9.

Biological target: Myc proto-oncogene protein (Homo sapiens) (UniProt P01106)
Sequence (P01106 whole entry, looked up): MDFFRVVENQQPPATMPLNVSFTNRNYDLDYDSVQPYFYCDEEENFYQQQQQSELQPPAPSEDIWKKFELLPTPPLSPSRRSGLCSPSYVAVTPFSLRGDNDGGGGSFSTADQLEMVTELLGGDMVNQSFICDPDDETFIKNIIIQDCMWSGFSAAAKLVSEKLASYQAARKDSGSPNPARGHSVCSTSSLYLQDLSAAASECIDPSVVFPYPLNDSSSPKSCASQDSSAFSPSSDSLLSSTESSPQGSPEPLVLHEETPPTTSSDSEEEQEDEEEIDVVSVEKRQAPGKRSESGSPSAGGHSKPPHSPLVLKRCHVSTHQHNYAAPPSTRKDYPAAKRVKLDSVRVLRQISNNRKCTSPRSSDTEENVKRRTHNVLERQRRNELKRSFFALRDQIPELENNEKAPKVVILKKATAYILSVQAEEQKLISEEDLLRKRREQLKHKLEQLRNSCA
Test: ATG_Myc_CIS: Attagene CIS-FACTORIAL HepG2 Assay for human Myelocytomatosis (Myc) Proto-Oncogene Transcription Factor (AID 2282990)
Details: HepG2, Attagene cis-reporter transcription factor activity; actives raise or lower the signal
Procedure, shortened: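 HepG2 cells transiently transfected with multiple cis-promoter-driven reporter transcription units, so endogenous TF activity is read. After 24 h compound exposure, reporter mRNA was quantified by RT-PCR, 6-FAM labelling, HpaI digestion and capillary electrophoresis; bidirectional fit versus DMSO.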
With `CCCCCCCCCCCC#N` the outcome was “inactive”. In the case of `O=C(NC(=O)c1c(F)cccc1F)Nc1ccc(Oc2ccc(C(F)(F)F)cc2Cl)cc1F`, the outcome is reported as “inactive”. With `CC1CCCC1.[C-]#[O+].[C-]#[O+].[C-]#[O+].[Mn]` the outcome was “inactive”. With `CCCCNP(N)(N)=S` the outcome was “inactive”. In the case of `CC(=O)C=Cc1ccccc1`, the outcome is reported as “inactive”. In the case of `Nc1ccccc1C(=O)Oc1ccc2ccccc2c1`, the outcome is reported as “inactive”. For `CC(C)CCCCCCCOC(=O)c1ccccc1C(=O)OCCCCCCCC(C)C`, the outcome was “inactive”. In the case of `CN(C)N`, the outcome is reported as “inactive”. For `CN1C[C@H](C(=O)N[C@]2(C)O[C@@]3(O)[C@@H]4CCCN4C(=O)[C@H](Cc4ccccc4)N3C2=O)C=C2c3cccc4[nH]cc(c34)C[C@H]21`, the outcome was “inactive”. With `O=[N+]([O-])C=Cc1ccccc1` the outcome was “inactive”. In the case of `Nc1ccc(Cl)c(Cl)c1`, the outcome is reported as “inactive”. In the case of `CCCCOP(=O)(O)OCCCC`, the outcome is reported as “inactive”. For `O=C(O)CCl`, the outcome was “inactive”. In the case of `CC(O)CN(CC(C)O)CC(C)O` (stereo not drawn), the outcome is reported as “inactive”. With `Nc1cc(Cl)cc(Cl)c1` the outcome was “inactive”. With `O=[N+]([O-])c1ccc(Cl)cc1` the outcome was “inactive”. For `Nc1ccc(-c2ccc(N)c(N)c2)cc1N`, the outcome was “inactive”. For `c1cc(OCC2CO2)ccc1Cc1ccc(OCC2CO2)cc1` (stereo not drawn), the AC50 was 22.9 µM (active). For `C=CC(=O)OCCCCOC(=O)C=C`, the outcome was “inactive”. With `c1ccc2c(c1)CCCC2` the outcome was “inactive”. In the case of `CCOC(=O)C1OC1(C)c1ccccc1` (stereo not drawn), the outcome is reported as “inactive”. In the case of `[Cl][Sb]([Cl])[Cl]`, the AC50 is reported as 175 µM (active). For `COc1ncc(F)c2nc(S(=O)(=O)Nc3c(F)cccc3F)nn12`, the outcome was “inactive”. For `CC(C)[C@@H](C(=O)O[C@@H](C#N)c1cccc(Oc2ccccc2)c1)c1ccc(Cl)cc1`, the outcome was “inactive”. In the case of `O=[N+]([O-])c1cc([N+](=O)[O-])c2ccccc2c1`, the outcome is reported as “inactive”. In the case of `O=C(O)C(Br)Br`, the outcome is reported as “inactive”. For `C=CC(=O)OCCO`, the outcome was “inactive”. In the case of `CCCCCCCCCCCCCCCC[N+](C)(C)C`, the outcome is reported as “inactive”.

Tested on: not listed separately
Test: ATG_NF_kB_CIS: Attagene CIS-FACTORIAL HepG2 Assay for human Nuclear Factor Kappa B (NF-kB) (AID 2282991)
Details: HepG2 Attagene cis-factorial NF-kB reporter mRNA; actives raise or lower the signal
Procedure, shortened: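 Readout is reporter transcript level, gain or loss versus DMSO, measured 24 h post-dose via RT-PCR, fluorescent labelling and capillary electrophoresis. Human HepG2 liver cells carried transiently transfected CIS reporter constructs reflecting endogenous factors.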
For `CCCCCCCCCCCC#N`, the AC50 was 131 µM (active). In the case of `O=C(NC(=O)c1c(F)cccc1F)Nc1ccc(Oc2ccc(C(F)(F)F)cc2Cl)cc1F`, the outcome is reported as “inactive”. For `CC1CCCC1.[C-]#[O+].[C-]#[O+].[C-]#[O+].[Mn]`, the outcome was “inactive”. With `CCCCNP(N)(N)=S` the outcome was “inactive”. With `CC(=O)C=Cc1ccccc1` the AC50 was 163 µM (active). For `CCC(=O)c1ccc(Cl)cc1`, the outcome was “inactive”. For `C=CC(=O)OC`, the outcome was “inactive”. In the case of `N#CCNCC#N`, the outcome is reported as “inactive”. In the case of `CN1C[C@H](C(=O)N[C@]2(C)O[C@@]3(O)[C@@H]4CCCN4C(=O)[C@H](Cc4ccccc4)N3C2=O)C=C2c3cccc4[nH]cc(c34)C[C@H]21`, the outcome is reported as “inactive”. In the case of `O=[N+]([O-])C=Cc1ccccc1`, the AC50 is reported as 34.7 µM (active). In the case of `Nc1ccc(Cl)c(Cl)c1`, the outcome is reported as “inactive”. In the case of `CCCCOP(=O)(O)OCCCC`, the outcome is reported as “inactive”. For `Nc1cc(Cl)cc(Cl)c1`, the outcome was “inactive”. In the case of `O=[N+]([O-])c1ccc(Cl)cc1`, the outcome is reported as “inactive”. For `C=CCO`, the outcome was “inactive”. In the case of `COC(=O)COc1ccc(Cl)cc1Cl`, the outcome is reported as “inactive”. For `CC(=O)c1cc2c(cc1C)C(C)(C)C(C)CC2(C)C` (stereo not drawn), the outcome was “inactive”. In the case of `Nc1ccc(-c2ccc(N)c(N)c2)cc1N`, the outcome is reported as “inactive”. For `c1cc(OCC2CO2)ccc1Cc1ccc(OCC2CO2)cc1` (stereo not drawn), the AC50 was 54.7 µM (active). In the case of `C=CC(=O)OCCCCOC(=O)C=C`, the AC50 is reported as 35.3 µM (active). With `c1ccc2c(c1)CCCC2` the outcome was “inactive”. With `COc1ncc(F)c2nc(S(=O)(=O)Nc3c(F)cccc3F)nn12` the outcome was “inactive”. In the case of `CC(C)[C@@H](C(=O)O[C@@H](C#N)c1cccc(Oc2ccccc2)c1)c1ccc(Cl)cc1`, the outcome is reported as “inactive”. For `C[C@]12CC[C@H]3[C@@H](CC[C@@]45O[C@@H]4C(O)=C(C#N)C[C@]35C)[C@@H]1CC[C@@H]2O`, the AC50 was 18.6 µM (active). For `O=[N+]([O-])c1cc([N+](=O)[O-])c2ccccc2c1`, the outcome was “inactive”. For `O=C(O)C(Br)Br`, the outcome was “inactive”. With `C=CC(=O)OCCO` the AC50 was 17.1 µM (active). In the case of `CCCCCCCCCCCCCCCC[N+](C)(C)C`, the AC50 is reported as 53.4 µM (active).

Tested on: not listed separately
Test: ATG_NRF2_ARE_CIS: Attagene CIS-FACTORIAL HepG2 Assay for human Nuclear Factor Erythroid 2 Related Factor 2 (NFR2) response to Antioxidant Response Elements (ARE) (AID 2282992);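 on AC50: reporter mRNA level measured by RT-PCR and capillary electrophoresis fluorescence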
Details: HepG2 Attagene ARE/NRF2 reporter, transcription factor activity; actives raise or lower the signal
Procedure, shortened: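 Using transiently transfected HepG2 cells exposed for 24 h, reporter mRNA levels were determined by RT-PCR with fluorescent primer extension and capillary electrophoresis, analysed for gain or loss of signal against DMSO.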
In the case of `CCCCCCCCCCCC#N`, the AC50 is reported as 73.4 µM (active). With `O=C(NC(=O)c1c(F)cccc1F)Nc1ccc(Oc2ccc(C(F)(F)F)cc2Cl)cc1F` the AC50 was 34.5 µM (active). With `CC1CCCC1.[C-]#[O+].[C-]#[O+].[C-]#[O+].[Mn]` the outcome was “inactive”. With `CCCCNP(N)(N)=S` the outcome was “inactive”. In the case of `CC(=O)C=Cc1ccccc1`, the AC50 is reported as 56.5 µM (active). In the case of `CCC(=O)c1ccc(Cl)cc1`, the outcome is reported as “inactive”. For `Nc1ccccc1C(=O)Oc1ccc2ccccc2c1`, the AC50 was 31.7 µM (active). With `C=CC(=O)OC` the outcome was “inactive”. With `CC(C)CCCCCCCOC(=O)c1ccccc1C(=O)OCCCCCCCC(C)C` the outcome was “inactive”. With `N#CCNCC#N` the outcome was “inactive”. In the case of `CN(C)N`, the outcome is reported as “inactive”. For `CN1C[C@H](C(=O)N[C@]2(C)O[C@@]3(O)[C@@H]4CCCN4C(=O)[C@H](Cc4ccccc4)N3C2=O)C=C2c3cccc4[nH]cc(c34)C[C@H]21`, the AC50 was 27 µM (active). With `O=[N+]([O-])C=Cc1ccccc1` the outcome was “inactive”. With `Nc1ccc(Cl)c(Cl)c1` the outcome was “inactive”. With `CCCCOP(=O)(O)OCCCC` the outcome was “inactive”. For `O=C(O)CCl`, the outcome was “inactive”. For `CC(O)CN(CC(C)O)CC(C)O` (stereo not drawn), the outcome was “inactive”. For `Nc1cc(Cl)cc(Cl)c1`, the outcome was “inactive”. With `O=[N+]([O-])c1ccc(Cl)cc1` the outcome was “inactive”. With `Cc1ccc(C)c2ccccc12` the outcome was “inactive”. In the case of `C=CCO`, the outcome is reported as “inactive”. For `COC(=O)COc1ccc(Cl)cc1Cl`, the outcome was “inactive”. With `[CH3][Sn]([Cl])([Cl])[Cl]` the AC50 was 57.6 µM (active). In the case of `CC(=O)c1cc2c(cc1C)C(C)(C)C(C)CC2(C)C` (stereo not drawn), the AC50 is reported as 26.7 µM (active). In the case of `Nc1ccc(-c2ccc(N)c(N)c2)cc1N`, the AC50 is reported as 14 µM (active). In the case of `c1cc(OCC2CO2)ccc1Cc1ccc(OCC2CO2)cc1` (stereo not drawn), the AC50 is reported as 8.95 µM (active). With `C=CC(=O)OCCCCOC(=O)C=C` the AC50 was 24.6 µM (active). For `c1ccc2c(c1)CCCC2`, the outcome was “inactive”. For `CCOC(=O)C1OC1(C)c1ccccc1` (stereo not drawn), the outcome was “inactive”. In the case of `[Cl][Sb]([Cl])[Cl]`, the AC50 is reported as 1.72 µM (active). With `COc1ncc(F)c2nc(S(=O)(=O)Nc3c(F)cccc3F)nn12` the outcome was “inactive”. In the case of `CC(C)[C@@H](C(=O)O[C@@H](C#N)c1cccc(Oc2ccccc2)c1)c1ccc(Cl)cc1`, the outcome is reported as “inactive”. With `C[C@]12CC[C@H]3[C@@H](CC[C@@]45O[C@@H]4C(O)=C(C#N)C[C@]35C)[C@@H]1CC[C@@H]2O` the AC50 was 58.9 µM (active). With `O=[N+]([O-])c1cc([N+](=O)[O-])c2ccccc2c1` the AC50 was 3.1 µM (active). For `O=C(O)C(Br)Br`, the AC50 was 1.86 µM (active). For `C=CC(=O)OCCO`, the AC50 was 47.6 µM (active). With `CCCCCCCCCCCCCCCC[N+](C)(C)C` the outcome was “inactive”.
